We go through eight molecules from PubChem BioAssay.

A short description of test [1]: E. coli DRC41 culture turbidity changes, primary screen, E. coli filamentation inducer project, strain DRC41, OD650, 48 h (AID 1152).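 Also: E. coli MC1000 strain DRC41 lacking acrAB efflux pump and sulA.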 Particulars: E. coli DRC41 (acrAB sulA), higher = more signal, called active from +8 up or from −8 down.
Test [2] in a line: small-molecule binders of probe aLefty1, primary screen, biochemical, small-molecule microarray, 635/667 nm fluorescence (AID 1153).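 Also: score merges spot fluorescence with signal-to-noise ratio from the scanned slide images.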 Particulars: higher = more signal.
Test [3] is described as follows: PSAC antagonists in infected red cells, primary screen, cell-based, P. falciparum Indochina, OD700, 1 h (AID 1154). Particulars: P. falciparum Indochina infected RBC osmotic lysis, higher = more signal, called active from +8 up or from −8 down.
Test [4] in a line: PSAC antagonists in infected red cells, primary screen, cell-based, P. falciparum Indochina, OD700, 2 h (AID 1155).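 Also: lysis reports solute entry through the parasite surface anion channel PSAC; channel blockers reduce lysis of infected cells.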 Particulars: P. falciparum Indochina infected erythrocytes, osmotic lysis OD700; higher = more signal, called active from +8 up or from −8 down.
Test [5] is described as follows: osmotic lysis modulators in infected erythrocytes, primary screen, PSAC antagonist project, cell-based, P. falciparum Indochina, OD700, 3 h (AID 1156). Particulars: higher = more signal, called active from +8 up or from −8 down.
Test [6] is described as follows: PSAC antagonists in infected red cells, primary screen, cell-based, P. falciparum Indochina, OD700, 18 h (AID 1157). As to conditions: P. falciparum Indochina infected erythrocytes, osmotic lysis OD700, 18 h; higher = more signal, called active from +8 up or from −8 down.
A short description of test [7]: modulators of S6 phosphorylation in cells, primary screen, cell-based, A549, cytoblot, luminescence, serum-stimulated (AID 1158).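 Also: serum-stimulated A549 lung adenocarcinoma cells; signal is phosphorylated S6 detected by cytoblot immunostaining with HRP secondary.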 Particulars: A549 phospho-S6 cytoblot, 5 h, higher = more signal.
Test [8] has as its target NADPH oxidase 2 (Homo sapiens) (UniProt P04839). Put plainly: NOX2-dependent H2O2 signal modulators, primary screen, NOX inhibitor project, cell-based, HEK293-NOX2, PMA-stimulated, Amplex Red fluorescence (AID 1159). Also: test concentration not given here. Particulars: 45 min, higher = more signal, called active from +8 up or from −8 down.
The target in test [9] is NADPH oxidase 4 (Homo sapiens) (UniProt Q9NPH5). The test can be described thus: NOX4-dependent H2O2 signal modulators, primary screen, NOX inhibitor project, cell-based, HEK293-NOX4, tetracycline-induced, Amplex Red fluorescence (AID 1160). As to conditions: 45 min, higher = more signal, called active from +8 up or from −8 down.
Test [10] concerns the target NADPH oxidase 5 (Homo sapiens) (UniProt Q96PH1). Put plainly: NOX5-dependent H2O2 signal modulators, primary screen, NOX inhibitor project, cell-based, HEK293-NOX5, Amplex Red fluorescence (AID 1161). Particulars: HEK293-NOX5, ionomycin, 45 min, higher = more signal.
Test [11] is described as follows: A549 cell viability effects, profiling panel, calcein-AM fluorescence, 48 h, basal (AID 1162). Also: test concentration not given here. As to conditions: higher = more signal.
Test [12] in a line: adipocyte viability effects, profiling panel, cell-based, 3T3-L1 adipocytes, calcein-AM fluorescence, 48 h, basal (AID 1163). Also: test concentration not given here. Particulars: 3T3-L1 adipocytes viability, higher = more signal.
Test [13] is described as follows: HepG2 cell viability effects, profiling panel, calcein-AM fluorescence, 48 h, basal (AID 1164). Also: test concentration not given here. As to conditions: higher = more signal.
Test [14] is described as follows: MM1S cell viability effects, profiling panel, calcein-AM fluorescence, 48 h, basal (AID 1165).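 Also: viability of MM1S multiple myeloma cells under basal unstimulated conditions; test concentration not given here.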 Particulars: higher = more signal.
Test [15] can be described thus: basal RPMI8226 viability, no added stimulus, profiling panel, cell-based, calcein-AM fluorescence, 48 h, PK04 Diversity Set (AID 1166).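 Also: cells grown under basal conditions without added stimulus; test concentration not given here.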 As to conditions: RPMI8226 myeloma viability, higher = more signal.
A short description of test [16]: basal HepG2 mitochondrial membrane potential changes, profiling panel, cell-based, JC-1 fluorescence, 24 h, 100 nL compound (AID 1167). Also: test concentration not given here. As to conditions: higher = more signal.
Test [17] in a line: basal 3T3-L1 adipocyte mitochondrial potential changes, profiling panel, cell-based, JC-1 fluorescence, 3T3-L1 adipocytes, 24 h, 100 nL compound (AID 1168). Also: test concentration not given here. As to conditions: JC-1 mitochondrial fluorescence, higher = more signal, called active from +8 up or from −8 down.
The nature of test [18]: basal RPMI8226 mitochondrial membrane potential changes, profiling panel, cell-based, JC-1 fluorescence, 24 h, 100 nL compound (AID 1169). Also: test concentration not given here. As to conditions: RPMI8226 myeloma, JC-1 mitochondrial potential fluorescence, higher = more signal.
Test [19] in a line: basal MM1S mitochondrial membrane potential changes, profiling panel, cell-based, JC-1 fluorescence, 24 h, 100 nL compound (AID 1170). Also: test concentration not given here. As to conditions: higher = more signal.
The nature of test [20]: A549 lung cancer cell viability effects, profiling panel, resazurin fluorescence, 24 h, PK04 Diversity Set (AID 1171). Also: test concentration not given here. Particulars: higher = more signal, called active from +8 up or from −8 down. For orientation: Resazurin is reduced to fluorescent resorufin, in cell work by metabolically active cells.

Active and inactive are the calls of the source.

Chain of NADPH oxidase 5 (Homo sapiens) (Q96PH1 whole entry, looked up): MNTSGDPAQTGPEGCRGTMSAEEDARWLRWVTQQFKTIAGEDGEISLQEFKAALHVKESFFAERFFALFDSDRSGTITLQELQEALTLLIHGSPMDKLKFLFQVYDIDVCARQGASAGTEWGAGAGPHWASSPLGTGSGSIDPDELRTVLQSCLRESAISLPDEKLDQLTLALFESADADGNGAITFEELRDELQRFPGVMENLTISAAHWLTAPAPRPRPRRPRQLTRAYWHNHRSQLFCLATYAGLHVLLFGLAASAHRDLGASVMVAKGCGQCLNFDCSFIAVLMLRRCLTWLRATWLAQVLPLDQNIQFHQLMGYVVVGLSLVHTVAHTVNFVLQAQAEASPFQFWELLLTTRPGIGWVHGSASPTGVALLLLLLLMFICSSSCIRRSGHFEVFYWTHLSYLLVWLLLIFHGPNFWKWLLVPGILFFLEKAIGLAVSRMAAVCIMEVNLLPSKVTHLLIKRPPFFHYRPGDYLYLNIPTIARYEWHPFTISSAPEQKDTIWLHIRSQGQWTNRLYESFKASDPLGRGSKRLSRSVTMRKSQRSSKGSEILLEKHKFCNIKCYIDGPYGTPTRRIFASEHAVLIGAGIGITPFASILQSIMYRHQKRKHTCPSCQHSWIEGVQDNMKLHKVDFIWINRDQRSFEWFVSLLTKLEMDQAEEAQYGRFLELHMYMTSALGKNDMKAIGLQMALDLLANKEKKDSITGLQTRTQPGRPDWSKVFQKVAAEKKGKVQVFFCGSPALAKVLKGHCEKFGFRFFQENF
Chain of NADPH oxidase 4 (Homo sapiens) (Q9NPH5 whole entry, looked up): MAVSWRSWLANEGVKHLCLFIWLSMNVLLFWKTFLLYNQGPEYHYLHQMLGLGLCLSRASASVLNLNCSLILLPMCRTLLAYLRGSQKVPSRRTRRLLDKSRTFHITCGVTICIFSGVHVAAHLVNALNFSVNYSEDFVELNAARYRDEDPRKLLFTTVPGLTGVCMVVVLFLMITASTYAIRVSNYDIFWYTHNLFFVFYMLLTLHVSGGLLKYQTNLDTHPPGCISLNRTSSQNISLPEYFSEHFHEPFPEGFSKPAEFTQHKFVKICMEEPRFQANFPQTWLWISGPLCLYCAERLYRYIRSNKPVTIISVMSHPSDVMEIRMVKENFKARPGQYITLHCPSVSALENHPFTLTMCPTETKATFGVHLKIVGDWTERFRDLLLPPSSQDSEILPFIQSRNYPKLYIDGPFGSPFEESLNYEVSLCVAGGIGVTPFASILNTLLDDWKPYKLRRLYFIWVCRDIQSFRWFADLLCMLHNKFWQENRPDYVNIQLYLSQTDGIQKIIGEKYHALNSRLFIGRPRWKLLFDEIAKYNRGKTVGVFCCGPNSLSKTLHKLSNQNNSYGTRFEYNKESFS
Chain of NADPH oxidase 2 (Homo sapiens) (P04839 whole entry, looked up): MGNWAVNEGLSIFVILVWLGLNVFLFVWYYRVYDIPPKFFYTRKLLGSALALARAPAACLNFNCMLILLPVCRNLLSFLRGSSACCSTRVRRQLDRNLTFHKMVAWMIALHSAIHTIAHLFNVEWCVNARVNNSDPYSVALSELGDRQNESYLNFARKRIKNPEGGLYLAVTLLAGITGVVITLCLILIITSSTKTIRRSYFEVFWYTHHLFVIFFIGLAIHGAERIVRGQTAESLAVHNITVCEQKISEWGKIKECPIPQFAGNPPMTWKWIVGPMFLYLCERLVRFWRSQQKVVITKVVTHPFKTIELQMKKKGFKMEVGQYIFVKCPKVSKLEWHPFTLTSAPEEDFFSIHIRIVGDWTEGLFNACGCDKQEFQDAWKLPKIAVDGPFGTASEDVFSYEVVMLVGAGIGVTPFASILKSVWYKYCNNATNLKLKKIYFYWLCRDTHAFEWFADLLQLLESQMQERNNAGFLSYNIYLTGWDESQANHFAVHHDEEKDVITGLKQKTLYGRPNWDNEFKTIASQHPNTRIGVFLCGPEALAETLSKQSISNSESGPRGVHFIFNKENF

On to `O=C(NN=C1C[C@@H](O)[C@@H](O)[C@@H]2[C@@H]3C(=O)N(Cc4ccccc4)C(=O)[C@@H]3CC[C@@H]12)OCc1ccccc1`, for which the z-score in test [1] was 0.151 (inactive); in [3], 1.91 (inactive); in test [4] it was 0.801 (inactive); in test [5] it was 0.458 (inactive); in test [6], 0.526 (inactive); in [7], 0.0339. Further, the z-score in test [8] is -1.23 (inactive); in test [9], 0.0701 (inactive); in test [10], 0.224; in [11], 0.272; in [12], -0.201; in test [13], -0.258. The z-score in [14] was 0.372; in test [15], 0.582; in test [16], 1.23; in [17], 0.806 (inactive); in test [18], -0.37; in test [19], -1.53. Further, the z-score in test [20] was -0.534 (inactive). Moreover, the composite z-score in test [2] came out at 0.0837.

In the case of `C=CC1=C[C@H](O)[C@@H]2O[C@@H]2C12OCCCO2`, the z-score in [1] was 0.104 (inactive); in test [3], -0.179 (inactive); in [4], 0.191 (inactive); in [5] it was -0.264 (inactive); in test [6] it was -0.121 (inactive); in test [7], -0.495. For the same molecule, the z-score in test [8] is -1.11 (inactive); in test [9], 0.617 (inactive); in [10], 0.629; in test [11], -0.375; in test [12], -0.564; in test [13] it was -0.0684. The z-score in test [14] is -0.705; in [15], 0.265; in [16], -0.977; in [17], -0.729 (inactive); in test [18], -0.371; in test [19], -0.361. For the same molecule, the z-score in test [20] is 0.0527 (inactive). Moreover, in test [2], the composite z-score was -0.275.

For `CC(C)CON=C1C[C@@H](O)[C@@H](O)[C@@H]2[C@@H]3C(=O)N(C4CCCCC4)C(=O)[C@@H]3CC[C@@H]12`, the z-score in test [1] is -1.24 (inactive); in test [3], -0.133 (inactive); in test [4], -0.346 (inactive); in test [5], -0.383 (inactive); in test [6], -0.0384 (inactive); in [7], -0.354. The z-score in test [8] was 1 (inactive); in test [9], -1.59 (inactive); in test [10], -0.143; in test [11] it was -0.162; in test [12] it was 0.617; in test [13], -0.323. The z-score is -0.34 in test [14]; -0.271 in test [15]; -1.21 in test [16]; -0.49 (inactive) in test [17]; -0.0174 in test [18]; 0.268 in test [19]. The z-score in [20] is -0.048 (inactive). The molecule further had a composite z-score in test [2] of -0.0662.

Take `CC(C)=CCCC(C)=CCON=C1C[C@@H](O)[C@@H](O)[C@@H]2[C@@H]3C(=O)N(c4cccc(Oc5ccccc5)c4)C(=O)[C@@H]3CC[C@@H]12`: the z-score in test [1] is -1.15 (inactive); in test [3], 3.39 (inactive); in test [4], -0.298 (inactive); in [5] it was 1.24 (inactive); in test [6], -2 (inactive); in test [7] it was 0.313. In addition, the z-score in [8] was -1.33 (inactive); in [9], -0.237 (inactive); in test [10], -3.35; in test [11] it was -1.19; in test [12], 0.18; in test [13] it was -0.795. Besides, the z-score in test [14] is -2.22; in [15], -3.96; in test [16] it was -1.26; in test [17], 0.641 (inactive); in test [18], -0.805; in test [19], 0.251. Further, the z-score in [20] is 0.919 (inactive). This molecule also registered a composite z-score in test [2] of -0.0501.

`CCOC(=O)[C@H](CC(C)C)NC(=O)CCC1CC(OC(=O)NCc2ccc3c(c2)OCO3)CC2(CCCC(COC(=O)NCCCN3CCCC3=O)O2)O1` (stereo not given in full): the z-score in test [1] is 0.015 (inactive); in [3], 1.08 (inactive); in test [4], 0.448 (inactive); in [5], -0.447 (inactive); in test [6], 0.003 (inactive); in [7] it was 0.375. In addition, the z-score in test [8] is 0.242 (inactive); in [9], 0.187 (inactive); in test [10], 0.32; in test [11], 0.526; in [12] it was -0.268; in [13] it was -0.106. Also, the z-score in test [14] was -0.181; in test [15], 0.514; in [16] it was 0.553; in [17], 0.875 (inactive); in test [18], -0.838; in [19], -0.328. Also, the z-score in test [20] is 0.142 (inactive). In test [2], this molecule returned a composite z-score of 0.0004.

With `COCCNC(=O)OCC1CCCC2(CC(OC(=O)NCc3ccc4c(c3)OCO4)CC(CCC(=O)N[C@@H](C)C(=O)OC)O2)O1` (stereo not given in full), the z-score in [1] is -0.982 (inactive); in [3], -1.19 (inactive); in [4] it was 0.276 (inactive); in test [5] it was 0.0971 (inactive); in [6], 0.296 (inactive); in test [7], -0.472. For the same molecule, the z-score in [8] is 1.1 (inactive); in [9], 1.29 (inactive); in test [10], 0.89; in test [11], 0.122; in test [12] it was -0.0741; in [13], -1.29. In addition, the z-score is 0.463 in test [14]; -2.51 in [15]; -0.802 in test [16]; -0.628 (inactive) in [17]; 0.934 in test [18]; -0.318 in test [19]. The z-score in test [20] is 1.66 (inactive). The same molecule returned a composite z-score in [2] of 0.0341.

As to `C#CCCCON=C1C[C@@H](O)[C@@H](O)[C@@H]2[C@@H]3C(=O)N(CCC(=O)OCC)C(=O)[C@@H]3CC[C@H]12`, the z-score was 0.756 (inactive) in test [1]; 1.08 (inactive) in [3]; -1.4 (inactive) in [4]; 0.792 (inactive) in [5]; -1.51 (inactive) in test [6]; 1.76 in [7]. For the same molecule, the z-score in [8] was -2.03 (inactive); in [9] it was 0.213 (inactive); in test [10] it was -0.949; in test [11] it was 0.278; in test [12] it was 0.73; in test [13] it was 0.249. Further, the z-score was -0.0993 in test [14]; 0.111 in [15]; 0.0972 in test [16]; -0.367 (inactive) in [17]; 0.0174 in [18]; -1.36 in test [19]. For the same molecule, the z-score in test [20] was -1.11 (inactive). The composite z-score in [2] came out at 0.105.

For the molecule `O=C1CCCC=C1C(CCc1ccccc1)OC(=O)c1ccc(Br)cc1` (stereo not given), the z-score in test [1] is -0.303 (inactive); in test [3], 10.6 (active); in test [4], 0.748 (inactive); in test [5] it was -0.295 (inactive); in test [6], -0.364 (inactive); in test [7], 0.307. For the same molecule, the z-score in test [8] is 1.36 (inactive); in test [9], 0.397 (inactive); in test [10] it was -1.5; in [11], -0.281; in [12] it was 0.893; in test [13] it was -0.318. The z-score in test [14] is -3.42; in test [15], -2.69; in test [16] it was -0.158; in test [17], -1.15 (inactive); in test [18], -0.619; in test [19], -0.127. The z-score in [20] is -0.251 (inactive). The molecule also showed a composite z-score in test [2] of 0.16.
